Shown are actives, neighbours in structure and some others; about 2.7% of the full set was active somewhere.
MRP1 act: activators of MRP-1. H69AR cells + doxorubicin, viability rescue, CellTiter-Glo. viability increase, % at 10 µM. 140,000 tested, 0.61% active. AID 799;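 active = viability gain under doxorubicin at or above a set limit, the compound median plus 3 SD, cut at about 4.7% in these data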;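 note: MRP-1 overexpressing cells given doxorubicin 25 µM after compound pretreatment; 18-22 h compound pretreatment then 72 h with doxorubicin before readout; 0% = doxorubicin-only wells and 100% = vehicle-treated cells without doxorubicin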
ERa coact pot: enhances coactivator binding to human estrogen receptor alpha; P03372; AID 639; TR-FRET ERalpha-LBD/SRC-Cy5 coactivator binding, 2 h; 100 = basal binding, no effect; 86,000 tested, 1.3% active; coactivator binding (% of control), % at 25.6 µM; in the data active = activity above about 200%;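 note: binding measured in presence of low estradiol as agonist stimulus; 0% = peptide alone without receptor and 100% = receptor with peptide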
Target sequence (P03372 whole entry, looked up, the tested form may be a part): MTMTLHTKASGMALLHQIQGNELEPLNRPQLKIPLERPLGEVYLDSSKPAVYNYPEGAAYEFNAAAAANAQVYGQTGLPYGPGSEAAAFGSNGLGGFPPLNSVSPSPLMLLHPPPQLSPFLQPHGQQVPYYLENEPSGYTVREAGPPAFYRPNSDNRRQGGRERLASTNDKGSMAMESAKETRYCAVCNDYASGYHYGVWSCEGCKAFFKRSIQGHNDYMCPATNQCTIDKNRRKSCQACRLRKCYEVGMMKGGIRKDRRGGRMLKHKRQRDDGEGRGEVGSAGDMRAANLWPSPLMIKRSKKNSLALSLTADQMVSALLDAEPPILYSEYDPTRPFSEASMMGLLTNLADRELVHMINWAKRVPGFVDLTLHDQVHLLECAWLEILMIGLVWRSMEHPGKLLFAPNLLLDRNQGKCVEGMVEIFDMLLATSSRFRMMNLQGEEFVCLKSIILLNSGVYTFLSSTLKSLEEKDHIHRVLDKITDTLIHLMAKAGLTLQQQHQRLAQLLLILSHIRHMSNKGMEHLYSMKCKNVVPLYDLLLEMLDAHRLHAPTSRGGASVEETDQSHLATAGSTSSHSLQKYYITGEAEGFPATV
MRP resist rev: MRP-mediated drug resistance reversal. H69AR cells + 2 uM doxorubicin, CellTiter-Glo, 72 h. differential viability (reversal), % at 10 µM. 85,000 tested, 0.04% active;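 active = viability drop by adding the cancer drug above about 55%, with treated viability meeting a 40% cutoff, limit read from the data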;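 note: viability without doxorubicin minus viability with 2 µM doxorubicin for each compound; larger differential means the compound sensitizes cells more to doxorubicin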
ERa coact inh: blocks coactivator binding to human estrogen receptor alpha; inhibition, % at 25.6 µM; P03372; 86,000 tested, 1.7% active; TR-FRET ER-alpha LBD / SRC-1 peptide, estradiol-bound; in the data active = inhibition above about 50%;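 note: 0% = receptor plus peptide control and 100% = peptide only without receptor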
ERb SRC1 inh: blocks coactivator binding to human estrogen receptor beta | Q92731 | TR-FRET ER-beta LBD / SRC1-Cy5 peptide binding; receptor agonist-loaded with 1 µM estradiol | inhibition, % at 25.6 µM | 86,000 tested, 1.3% active;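 active = compounds whose percent inhibition of the receptor-coactivator binding signal exceeds about 50% in the single-dose screen, limit read from the data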;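 note: 0% = receptor plus peptide wells without compound and 100% = peptide-only wells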
* marks the source's active call; other numbers are inactive results; nt = no result shown; [ ] = another dose, or the depositor's remark.

SMILES | MRP1 act | ERa coact pot | MRP resist rev | ERa coact inh | ERb SRC1 inh
O=C(Cc1ccc(Cl)cc1)Nc1ccc(N2CCN(C(=O)c3ccco3)CC2)cc1 | 0 | 128 | -3 | 67*[fluorescence artefact?] | 32
CCOC(=O)c1cc(-c2ccccc2)sc1NC(=O)C(C)Sc1nnc(C)s1 (centres undefined) | 9.2* | nt | nt | nt | nt
Cc1ccc(S(=O)(=O)N2CCCC(c3nc(-c4ccc(C)o4)no3)C2)cc1 (centres undefined) | 0 | 103 | 17 | 2 | 11
Oc1c(C(c2cccs2)N2CCC3(CC2)OCCO3)sc2ncnn12 (centres undefined) | 4 | 111 | 1 | 0 | -1
O=C(Nc1cccc(F)c1)c1ccc2c(c1)OCO2 | 1 | 109 | -1 | 1 | 6
COc1ccc(C(=O)NCc2ccc3c(c2)OCO3)cc1S(=O)(=O)N(C)Cc1ccccc1 | 7.3* | nt | nt | nt | nt
NC(=S)n1[nH]c(-c2ccc([N+](=O)[O-])cc2)c(N=Nc2ccc(O)cc2)c1=O | -4 | 25 | -18 | 92* | 38
CN(C(=O)CSc1nc(N)c2c3c(sc2n1)CSC(C)(C)C3)c1ccccc1 | -5 | nt | nt | nt | nt
COc1ccc(CN(CCC(c2ccccc2)c2ccc(OC(C)C)cc2)C(=O)CCl)cc1OC (centres undefined) | -6 | nt | nt | nt | nt
CC(=O)N(C(C)=O)c1ccc2nc(C)[nH]c(=O)c2c1 | -2 | 577*[fluorescence artefact?] | -12 | 6 | -1
O=C(COC(=O)C12CC3CC(CC(C3)C1)C2)Nc1ccc([N+](=O)[O-])cc1Cl | -1 | nt | nt | nt | nt
O=C(Nc1nc2c(s1)CN(Cc1ccccc1)CC2)c1cccc(S(=O)(=O)N2CCc3ccccc32)c1 | -4 | 500*[fluorescence artefact?] | 12 | -6 | -4
c1cncc(-c2nn[nH]n2)c1 | -1 | 97 | 0 | 4 | 63*[fluorescence artefact?]
COc1cc(OC)cc(C(=O)Nn2c(C)nc3ccccc3c2=O)c1 | -1 | 108 | -11 | -8 | 0
COC(=O)c1sc2cc(C(F)(F)F)cnc2c1-c1ccccc1 | -2 | nt | nt | nt | nt
Clc1ccc(Br)cc1-c1nc(-c2ccncc2)no1 | -2 | 246*[fluorescence artefact?] | 15 | 34 | 27
Cc1ccc(Cl)cc1NC(=O)COC(=O)C12CC3CC(CC(C3)C1)C2 | -2 | 91 | 4 | 3 | -10
COc1ccc(-n2nnnc2SCC(=O)c2ccc3c(c2)OCCO3)cc1 | 0 | 307*[fluorescence artefact?] | 16 | -9 | -12
COc1cccc(/C=N/n2c(SC)nnc2-c2ccccc2)c1O | -4 | 89 | -40 | 16 | 68*[fluorescence artefact?]
COc1ccccc1NC(=O)Cn1nnc(-c2ccccc2NC(=O)c2ccco2)n1 | -1 | 84 | -18 | -38 | 16
O=C(O)c1cn(-c2ccccc2)nc1-c1ccncc1 | -2 | 112 | 21 | 0 | -2
O=C(Nc1cccc(NC(=O)c2ccc(-c3ccc(Br)cc3)o2)c1)c1ccco1 | -2 | 108 | 9 | 71*[fluorescence artefact?] | 22
Cc1ccc(NC(=O)NNc2cccc(Cl)n2)cc1 | 0 | nt | nt | nt | nt
O=C(Nc1cccc(Cl)c1)Nc1ccc2c(c1)OCO2 | -4 | 112 | 2 | 9 | 2
O=C(Oc1ccc2c(c1)OCC2=O)c1ccccc1 | 0 | 86 | -18 | 44 | 55*
SMILES | MRP1 act | ERa coact pot | MRP resist rev | ERa coact inh | ERb SRC1 inh
Cc1cccc(-c2cc3nc(C)cc(N4CC(C)CC(C)C4)n3n2)c1 (centres undefined) | 5.1* | 88 | 8 | -21 | -18
COc1ccccc1CNC(=O)c1c(O)c2cc(OC)c(OC)cc2[nH]c1=O | -2 | 81 | -15 | 57*[fluorescence artefact?] | 28
O=C(O)c1cccc(N2C(=O)C3CC=C(Cl)CC3C2=O)c1 (centres undefined) | 10* | 152 | -8 | 3 | -16
CCCC1=NN2C(=N)/C(=C\c3ccc(SCc4ccco4)o3)C(=O)N=C2S1 | -2 | 61 | -4 | 84*[fluorescence artefact?] | 70*
Cc1ccc2c(=O)c(CN(C)C3CCN(C)CC3)c(C)[nH]c2c1C | nt | 95 | -1 | 2 | 3
O=C(Nc1ccc(Nc2ccccc2)cc1)c1ccc(Br)o1 | -4 | 83 | 20 | -2 | 8
CCOC(=O)c1c(C)[nH]c(C)c1C(=O)CSc1nc2ccccc2n1CC | -1 | nt | nt | nt | nt
CC(c1ccccc1)N1CCn2c(nc3cc(NC(=O)c4cccs4)ccc32)C1 (centres undefined) | -5 | 81 | -1 | 0 | 3
CCCCSc1nnc(-c2ccccc2)c2ccccc12 | 1 | nt | nt | nt | nt
O=C1CCCC2=C1C(c1ccco1)Nc1ccc3ccccc3c12 (centres undefined) | -2 | 4 | 6 | 89*[fluorescence artefact?] | 89*[fluorescence artefact?]
Cc1ccc(OCc2ccoc2C(=O)O)cc1C | -1 | 32 | -4 | 62* | 66*
Cc1cc(NC(=O)c2cc(C(C)C)on2)nn1Cc1ccc(Cl)cc1 | 6.7* | 88 | -8 | 12 | 18
COCCNc1nc2c(c(=O)n(Cc3ccc(OC)cc3)c(=O)n2C)n1C | -1 | 112 | 8 | 6 | 8
COc1ccccc1-n1c(SCC(=O)NC2CCCCC2)nc2c(c1=O)SCC2 | -4 | 697* | 0 | 4 | 1
Cc1cccc(-n2cnc(C(=O)N/N=C\c3ccc(Br)cc3)c2)n1 | -2 | 515*[fluorescence artefact?] | -4 | -8 | 32
COc1cccc(-n2nc(-c3ccnn3-c3ccc(F)cc3)c(=O)n(C)c2=O)c1 | -2 | 104 | -2 | 2 | 74*
CC1CN(c2nc3c(c(=O)n(Cc4ccc(Cl)c(Cl)c4)c(=O)n3C)n2C)CC(C)O1 (centres undefined) | -3 | 92 | 15 | -8 | 2
Cc1cccc(NC(=O)C23CCC(C)(C2Br)C3(C)C)c1 (centres undefined) | 1 | nt | nt | nt | nt
NC(=O)Cn1c(=O)n(Cc2ccco2)c(=O)c2c3c(sc21)CCCCC3 | -2 | 17 | -2 | 91*[fluorescence artefact?] | 90*[fluorescence artefact?]
COc1ccc2nc(SCC(=O)Nc3ccc(S(=O)(=O)N4CCCC4)cc3)c(C#N)cc2c1 | -4 | 509*[fluorescence artefact?] | -17 | 19 | 40
CCn1c2ccccc2c2nnc(SCC(=O)NC(C(=O)OC)C(C)C)nc21 (centres undefined) | nt | 199 | 8 | 3 | 29
Nc1nonc1C(=O)NCCNS(=O)(=O)c1ccc(F)cc1 | -1 | nt | nt | nt | nt
Cc1cc(NC(=O)CSc2nnc(C3CC3)n2C)no1 | -1 | 111 | -2 | -1 | -5
CCOc1cc2[nH]c(=S)n(CCc3ccc(OC)c(OC)c3)c(=O)c2cc1OCC | -3 | 62 | 0 | 57*[fluorescence artefact?] | 31
N/C(=N\OC(=O)c1ccc(Cl)cc1)c1nonc1N | 0 | nt | nt | nt | nt
O=C(CSc1nnc(-c2cccs2)n1-c1cccc(Cl)c1)c1cccc2c1OCCO2 | -1 | 259* | 14 | 11 | 9
O=C(O)c1cccc(Nc2nc(N3CCOCC3)nc(N3CCOCC3)n2)c1 | -1 | 626*[fluorescence artefact?] | -4 | -4 | -6
Cn1c(=O)[nH]c(=O)c2c1nc(N1CCCC1)n2CCSc1nc2ccccc2[nH]1 | -2 | nt | nt | nt | nt
O=C(NC1CCCC1)c1cnn2c(C(F)(F)F)cc(-c3ccc4c(c3)OCO4)nc12 | -4 | 137 | -6 | 60*[fluorescence artefact?] | -32
COc1ccccc1OCC(=O)Nc1nc(-c2ccc(S(=O)(=O)N3CCOCC3)cc2)cs1 | 0 | 217*[fluorescence artefact?] | 4 | 27 | 15

Bioassay records deposited in PubChem BioAssay by several laboratories.
